Measurements as given in PubChem BioAssay AID1259417 (TB Discovery Research, Infectious Disease Research Institute, 2018).
Hit rate of the full screen: of about 1,100 compounds, about 760 (69%) were called active. No rule for the calls is given here. The set was probably picked from earlier hits. The list shows a part of the results.

Assay: M. tuberculosis growth inhibition, HTS (AID 1259417);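 also: bacteria grown with compound for 5 days at 37 °C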
Conditions: stronger effect = higher value, concentration not given here
[1] = M. tuberculosis DsRed fluorescence growth inhibition
[2] = M. tuberculosis growth inhibition

Row | SMILES | inhibition [1] | inhibition [2] [%]
1 | CC1(C)CC(=O)C2=C(C1)OC(N)=C([N+](=O)[O-])C2c1ccc(C#N)s1 (stereo not drawn) | 10.4% (active) | 32.4
2 | CCOC(=O)c1c(-c2ccc(OC)c(OC)c2)csc1NC(=O)c1cccc(OC)c1OC | 4.18% (inactive) | -8.63
3 | Cc1cc(OC(=O)C2CC2)c2c3c(c(=O)oc2c1)CCCC3 | 22% (inactive) | 21.7
4 | COc1ccc(OC(C)C(=O)Nc2ccc(I)cc2)cc1 (stereo not drawn) | 76% (active) | 79.3
5 | OC(COc1ccccc1Cl)CN1CCN(C(c2ccccc2)c2ccccc2)CC1 (stereo not drawn) | -4.97% (inactive) | -9.36
6 | CCn1nnc(NC(=O)c2sc3ccccc3c2Cl)n1 | 41.4% (active) | 47.8
7 | Clc1ccc(C2=CC(c3ccc(Cl)cc3)n3nnnc3N2)cc1 (stereo not drawn) | 43.4% (active) | 39.3
8 | COc1nc(SC)nc2sc3c(c12)CCC3 | 98.3% (active) | 99.3
9 | CCCc1cc2c(=O)c(-c3ccc4c(c3)OCCCO4)coc2cc1OCC(=O)OCC | 62.8% (active) | 59.1
10 | O=C(Nc1ccc2c(c1)CCC2)c1ccc(Br)s1 | 25.5% (inactive) | 10.7
11 | CCOC(=O)COc1ccc2c(=O)c(-c3ccc(OC)cc3)c(C)oc2c1 | 83.6% (active) | 94
12 | O=C(Nc1nnc(-c2ccco2)o1)c1cccs1 | 17.8% (active) | 40.1
13 | Cc1ccc(C)c(-c2nnc(NC(=O)c3ccccc3F)o2)c1 | 80.6% (active) | 85.5
14 | COC(=O)CSc1ncnc2c1nnn2Cc1ccc(F)cc1 | 99.8% (active) | 99.8
15 | O=C1NC(=NN=Cc2ccccc2O)SC1Cc1ccc(F)cc1 (stereo not drawn) | 99.2% (active) | 98.8
16 | O=C(c1ccc(Cl)cc1)c1ccc(CSc2nnc(-c3ccccc3)o2)o1 | 97.4% (active) | 96.9
17 | CCOC(=O)c1cc(-c2csc(-c3ccc(C(F)(F)F)cc3)n2)on1 | 63.4% (active) | 83.4
18 | Cc1ccc(-c2nsc(SCC(=O)Nc3ccc4c(c3)OCO4)n2)cc1 | 9.75% (inactive) | 1.51
19 | Cc1nc2ccccc2n1CC(O)COc1ccc(C2C=CCC2)cc1 (stereo not drawn) | 101% (active) | 101
20 | O=C(Nc1nnc(-c2cc(Cl)ccc2Cl)o1)c1ccccc1F | 59.5% (active) | 79.5
21 | CCc1cc2c(=O)c(-c3ccc(OC)cc3)coc2cc1OCC(=O)OC | 63.7% (active) | 86.9
22 | CCOc1ccc(NC(=O)CSc2nnc(-c3ccccc3Cl)o2)cc1 | 13.5% (inactive) | -1.29
23 | CC1Cc2cc(-c3nn(-c4ccccc4)cc3C=C3SC(=S)NC3=O)ccc2O1 (stereo not drawn) | 27% (active) | 38.2

Row | SMILES | inhibition [1] | inhibition [2] [%]
24 | CCC(C)NCCCOc1ccc(Cl)c2ccccc12 (stereo not drawn) | 97.1% (active) | 89.4
25 | Brc1ccc2ncnc(Nc3ccc(N4CCCC4)cc3)c2c1 | 100% (active) | 99.7
26 | COc1ccc(-c2nnc(SCC(=O)OC3CCCCC3)o2)cc1OC | 50.5% (active) | 80.2
27 | Cc1ccc(-c2csc(Nc3ccc(S(N)(=O)=O)cc3)n2)cc1 | 33.4% (active) | 44.5
28 | O=C(CCN1C(=O)C2C3C=CC(C4CC34)C2C1=O)Oc1cccc2cccnc12 (stereo not drawn) | 100% (active) | 101
29 | CCOC(=O)COc1ccc2c(=O)c(-c3ccccc3Cl)c(C)oc2c1C | 41.3% (active) | 87.5
30 | Cc1ccc(-c2csc3nc(SCC(N)=O)n(-c4ccccc4)c(=O)c23)cc1C | 4.1% (inactive) | -0.946
31 | COc1ccc(Cl)cc1NC(=O)C(C)N1CCN(C/C=C/c2ccccc2)CC1 (stereo not drawn) | -0.555% (inactive) | -22.8
32 | c1ccc(-c2nc(NCC3CCCO3)c3ccccc3n2)nc1 (stereo not drawn) | 95.4% (active) | 94.9
33 | O=C(NCCc1ccc(Cl)cc1)c1ccc(CNc2c(N3CCOCC3)c(=O)c2=O)cc1 | 96% (active) | 88.6
34 | CC(=O)Oc1cc2c(cc1Cl)C1(CC(c3ccccc3Cl)O2)CC(C)(C)NC(=S)N1 (stereo not drawn) | -2.34% (inactive) | -4.82
35 | [O-][n+]1onc2c3cc(-c4ccccc4)nnc3ccc21 | 80.6% (active) | 96.7
36 | CSc1nc2ccc(NC(=O)C3CC(=O)N(Cc4ccccc4)C3)cc2s1 (stereo not drawn) | 10.7% (inactive) | 22.1
37 | CC1CC(C)CN(C(=O)Nc2ccc(Cl)c(Cl)c2)C1 (stereo not drawn) | 9.98% (inactive) | 2.73
38 | Cc1cc(C)c2[nH]c3ccccc3c2n1 | 100% (active) | 101
39 | O=C(Nc1sc2c(c1C(=O)Nc1ccccc1)CCC2)c1cccc(Br)c1 | 0.927% (inactive) | -1.38
40 | O=C(NCC1COc2ccccc2O1)c1ccc(NC(=O)C2COc3ccccc3O2)cc1 (stereo not drawn) | 0.302% (inactive) | -8.66
41 | CN(Cc1ccccc1)C(=S)NC(=O)c1cccs1 | 23.4% (active) | 33.4
42 | CC(C)(C)NCCCCOc1ccc(Cl)cc1C(C)(C)C | 59% (active) | 43.9
43 | CCOC(=O)N1CCN(C(=O)CSc2nnc(-c3cc(OC)cc(OC)c3)o2)CC1 | 24.7% (inactive) | 11.7
44 | O=C(Nc1nnc(-c2ccco2)o1)c1cccc(C(F)(F)F)c1 | 88.4% (active) | 94.4
45 | COc1ccc2[nH]cc(CCNC(=S)Nc3ccc(Nc4ccccc4)cc3)c2c1 | -2.93% (inactive) | -13.6
46 | Cn1nc([N+](=O)[O-])nc1Sc1ncnn1-c1ccccc1 | 97.1% (active) | 95

Row | SMILES | inhibition [1] | inhibition [2] [%]
47 | COC(=O)C(CC(=O)c1ccc(Br)cc1)n1ccnc1 (stereo not drawn) | 100% (active) | 100
48 | COC(=O)COc1ccc(CSCC(=O)Nc2ccc3ccccc3c2)cc1 | 33.1% (active) | 58.5
49 | COc1ccc(-n2c(C)nc3sc4c(c3c2=O)CCCC4)cc1 | -4.71% (inactive) | -14.1
50 | CCOc1ccc(NCCC(=O)c2cccs2)cc1 | -0.257% (inactive) | -9.66
51 | COc1ccc(CNC(=O)c2c(N)nc3sc4c(c3c2C(F)(F)F)CCC4)cc1 | 4.42% (inactive) | -3.32
52 | N#Cc1cc2c(nc1SCC(=O)OCc1ccccc1)CCC2 | 99.7% (active) | 99.7
53 | O=C(CC(O)(C(F)(F)F)C(F)(F)F)Nc1ccc(Cl)c(Cl)c1 | 100% (active) | 101
54 | COC(=O)c1c(-c2ccc(Cl)cc2)csc1NC(=O)c1c(F)c(F)c(F)c(F)c1F | 91.1% (active) | 87.2
55 | O=C(CC12CC3CC(CC(C3)C1)C2)Nc1ccc2c(c1)OCCO2 | 40.1% (active) | 16.6
56 | COC(=O)c1ccc(NC(=O)CSc2nc(-c3cccc(C)c3)ns2)cc1 | 15.3% (active) | 38.3
57 | COC(=O)COc1ccc(NC(=O)COc2cccc(C)c2)cc1 | 68.1% (active) | 90.9
58 | O=C(Cc1ccc(F)cc1)Nc1ccc(Cl)c(C(F)(F)F)c1 | 50.9% (active) | 31.5
59 | CCC(C)(C)c1ccc(OCCCn2ccnc2)cc1 | 100% (active) | 99.6
60 | CCOC(=O)COc1ccc2c(C)c(CC(=O)OC)c(=O)oc2c1 | 11.2% (active) | 54.4
61 | CN(C)c1ccc(Nc2ncnc3ccc(Br)cc23)cc1 | 100% (active) | 99.4
62 | CCC1CCCCN1C(=O)COC(=O)c1cc2ccccc2cc1O (stereo not drawn) | 37.8% (active) | 89
63 | CC(C)(C)NC(=O)COC(=O)c1snc(C(=O)NC2CCCCC2)c1N | 21.4% (active) | 66.6
64 | COC(=O)COc1ccc2c(=O)c(-c3ccccc3Cl)c(C)oc2c1 | 74.9% (active) | 95.5
65 | Cc1nc2c(-c3ccc(Cl)cc3)cnn2c(N)c1-c1ccccc1 | 13.8% (inactive) | -1.8
66 | CC(=O)Oc1cccc2ccc(C=Cc3ccc(F)cc3)nc12 | 86.6% (active) | 89.9
67 | O=C(Nc1ccc2c(c1)OCCO2)c1cccc2nc3ccccc3nc12 | 97.2% (active) | 96.7
68 | Cn1c(NC(=S)Nc2ccccc2)nc2ccccc21 | 21.4% (active) | 48.5
69 | CC(NC(=O)Nc1cccc(C(F)(F)F)c1)C1CC2CCC1C2 (stereo not drawn) | 98.8% (active) | 99.4

Row | SMILES | inhibition [1] | inhibition [2] [%]
70 | CC(=O)c1ccc(NCCC(=O)c2ccco2)cc1 | 17.6% (active) | 59.4
71 | COc1cccc(-c2nnc(NC(=O)c3cccc(F)c3)o2)c1 | 89.3% (active) | 93.2
72 | NC(=O)c1c(NC(=O)c2cccc(F)c2)sc2c1CCC2 | -2.04% (inactive) | -14.1
73 | CCc1ccc(/C=c2\s/c(=C/C(=O)C(C)(C)C)[nH]c2=O)cc1 | 99.8% (active) | 99.5
74 | O=S(=O)(Nc1cc(Sc2cccc3cccnc23)c(O)c2ccccc12)c1ccccc1 | 3.26% (active) | 44.3
75 | CC(C(=O)OCc1ccccc1)n1cnc2scc(-c3ccc(Br)cc3)c2c1=O (stereo not drawn) | -4.93% (inactive) | -4.92
76 | CCCCOC(=O)COc1ccc2c(=O)c(Oc3ccc(OCC)cc3)c(C)oc2c1 | 31.4% (active) | 83.7
77 | Cc1ccc(C(=O)NCCC2=CCCCC2)cc1Br | 86.6% (active) | 67.2
78 | O=C(Nc1nnc(-c2cc(Cl)ccc2Cl)o1)c1ccc(Br)s1 | 96.9% (active) | 95.6
79 | CN(C)C(=S)Nc1nc2ccccc2s1 | 99.7% (active) | 99.8
80 | O=C(c1ccco1)N(CCCn1ccnc1)c1nc2ccc(Br)cc2s1 | 98.9% (active) | 98.4
81 | COc1ccc(OCC(=O)Nc2ccc(I)cc2C)cc1 | 22% (active) | 56.8
82 | Cc1ccc(NC(=O)CSc2ccc(-c3ccccn3)nn2)cc1 | 89% (active) | 97.4
83 | COC(=O)CSc1nnc(NC(=O)c2ccc(Cl)cc2)s1 | 88.6% (active) | 86.6
84 | CCCCc1cc(=O)oc2cc(OC(C)C(=O)OCC)c(Cl)cc12 (stereo not drawn) | 49.4% (active) | 93.7
85 | O=C(CSc1nnc(-c2ccccc2Br)o1)N1CCc2ccccc2C1 | 24.1% (active) | 31.3
86 | O=C(Nc1nnc(-c2ccc(F)cc2)o1)c1ccc(Br)s1 | 66.4% (active) | 78.5
87 | COc1ccc(C(=O)Oc2ccc(C(=O)OCc3ccccc3)cc2)cc1OC | 3.52% (inactive) | -20.9
88 | CSc1ccc(C(CC(=O)c2ccccc2)Nc2ccc(F)cc2)cc1 (stereo not drawn) | 19.6% (inactive) | 21.6
89 | Cn1c(COc2cccc3ccccc23)nnc1SCC(=O)OC1CCCCC1 | 76.6% (active) | 92.4
